What all share (set-up): scale not given: direction of the effect not stated beside the values
For assay [1], the target named is Protein translocase subunit SecA (Escherichia coli (strain K12)) (UniProt P10408). Put plainly: Assay to Identify E. coli SecA ATPase Inhibitors. Type of assay: functional. Conditions: 30 µM.
Assay [2] concerns the target T1, Ubiquitin-activating enzyme e1, putative (Leishmania donovani (strain BPK282A1)) (UniProt E9BSI1).
T1 sequence (whole entry): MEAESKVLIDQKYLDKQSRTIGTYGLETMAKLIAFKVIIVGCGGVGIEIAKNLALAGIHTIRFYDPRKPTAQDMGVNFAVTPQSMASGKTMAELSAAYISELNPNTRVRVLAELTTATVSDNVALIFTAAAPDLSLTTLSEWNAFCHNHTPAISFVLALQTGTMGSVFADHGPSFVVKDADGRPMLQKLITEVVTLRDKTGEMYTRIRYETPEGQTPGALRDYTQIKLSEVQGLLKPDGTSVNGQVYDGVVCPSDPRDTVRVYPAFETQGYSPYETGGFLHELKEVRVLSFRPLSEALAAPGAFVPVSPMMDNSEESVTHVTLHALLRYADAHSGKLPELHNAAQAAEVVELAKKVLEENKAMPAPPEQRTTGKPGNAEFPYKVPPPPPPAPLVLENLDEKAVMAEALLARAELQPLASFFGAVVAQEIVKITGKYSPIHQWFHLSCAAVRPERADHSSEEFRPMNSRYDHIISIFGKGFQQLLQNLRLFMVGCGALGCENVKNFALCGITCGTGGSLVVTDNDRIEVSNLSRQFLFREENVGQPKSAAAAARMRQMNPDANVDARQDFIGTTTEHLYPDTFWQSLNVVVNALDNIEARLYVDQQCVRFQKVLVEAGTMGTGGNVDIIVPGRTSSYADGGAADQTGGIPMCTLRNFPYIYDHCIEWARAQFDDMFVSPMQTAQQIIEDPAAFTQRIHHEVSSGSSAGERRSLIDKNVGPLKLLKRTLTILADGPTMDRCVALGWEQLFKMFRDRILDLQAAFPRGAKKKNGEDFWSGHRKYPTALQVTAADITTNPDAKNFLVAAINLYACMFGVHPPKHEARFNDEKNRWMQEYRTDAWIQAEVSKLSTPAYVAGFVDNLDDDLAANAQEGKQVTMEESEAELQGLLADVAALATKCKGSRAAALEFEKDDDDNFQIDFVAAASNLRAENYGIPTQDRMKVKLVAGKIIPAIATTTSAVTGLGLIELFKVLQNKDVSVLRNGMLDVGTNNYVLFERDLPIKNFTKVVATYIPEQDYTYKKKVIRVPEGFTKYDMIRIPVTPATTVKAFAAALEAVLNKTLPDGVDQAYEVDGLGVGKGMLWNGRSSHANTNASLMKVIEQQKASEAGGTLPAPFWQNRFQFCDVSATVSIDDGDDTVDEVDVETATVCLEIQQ
As to the kind of experiment: Leishmania donovani Ubiquitin Activating Enzyme (LdE1). It is filed as functional. The settings on record: 30 µM.

Assay [3] has as its target AMP-activated protein kinase, AMPK (Homo sapiens) (UniProt P54646+O43741+P54619+Q9UGJ0+Q9Y478+Q13131+Q9UGI9). As to the kind of experiment: AMP-dependent Kinase enzyme assay. An in vitro enzyme assay that detects ADP turnover that is directly proportional to AMPK activity. This uses naive AMPK that is activated during the assay with MK-8722. It is filed as functional. The settings on record: 30 µM.

Assay [4] concerns the target Sialic acid-binding Ig-like lectin 9 (Homo sapiens) (UniProt Q9Y336). As to the kind of experiment: Hs-Siglec9 ALPHAscreen SOP 20170721. The settings on record: 10 µM.
The next assay concerns Trypanosoma cruzi. As to the kind of experiment: Trypanosoma cruzi phosphomannomutase and mannose-1-phosphate guanylyltransferase assay. The settings on record: 10 µM. Type of assay: functional.
Assay [5] has as its target T2, Arginase-2, mitochondrial (Homo sapiens) (UniProt P78540).
T2 sequence (whole entry): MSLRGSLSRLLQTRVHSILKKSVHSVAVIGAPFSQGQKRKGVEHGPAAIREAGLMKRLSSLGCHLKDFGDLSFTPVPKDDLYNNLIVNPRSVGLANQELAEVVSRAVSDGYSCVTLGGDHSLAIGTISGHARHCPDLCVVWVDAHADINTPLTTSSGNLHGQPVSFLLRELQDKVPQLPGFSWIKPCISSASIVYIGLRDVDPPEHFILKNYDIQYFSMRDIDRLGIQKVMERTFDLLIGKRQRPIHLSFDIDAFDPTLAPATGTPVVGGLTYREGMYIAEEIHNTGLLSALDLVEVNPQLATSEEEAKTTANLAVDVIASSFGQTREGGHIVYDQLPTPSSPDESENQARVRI
Put plainly: in vitro enzyme assay to detect the production of urea directly proportional to the activity of Arginase II. Further: in the data most compounds retested in dose-response had high values. Type of assay: functional. Conditions: 33.3 µM.

For assay [6], the target named is T3, Proteasome subunit beta (Trypanosoma cruzi) (UniProt O96673).
T3 sequence (whole entry): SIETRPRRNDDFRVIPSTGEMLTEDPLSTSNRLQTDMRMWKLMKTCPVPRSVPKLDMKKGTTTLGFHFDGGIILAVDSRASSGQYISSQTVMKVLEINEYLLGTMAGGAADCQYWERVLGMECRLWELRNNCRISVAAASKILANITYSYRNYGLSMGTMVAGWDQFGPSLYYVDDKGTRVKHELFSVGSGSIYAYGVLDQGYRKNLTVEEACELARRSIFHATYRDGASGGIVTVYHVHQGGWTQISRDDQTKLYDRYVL
Put plainly: Trypanosoma cruzi proteasome chymotrypsin-like activity (TcProtChymo) assay. Further: in the data most compounds retested in dose-response had high values. The settings on record: 9.37 µM. It is filed as functional.

For another assay, the species on record is Homo sapiens. As to the kind of experiment: To identify inhibition of the IFN signalling (Jak-Stat) pathway via expression of an eGFP reporter gene under the control of an IFN-stimulated response element (ISRE) containing MxA promoter. It is filed as functional. The settings on record: 30 µM.
Assay [7] deals with T4, Tyrosyl-tRNA synthetase, putative (Trypanosoma cruzi (strain CL Brener)) (UniProt Q4DSP6).
T4 sequence (whole entry): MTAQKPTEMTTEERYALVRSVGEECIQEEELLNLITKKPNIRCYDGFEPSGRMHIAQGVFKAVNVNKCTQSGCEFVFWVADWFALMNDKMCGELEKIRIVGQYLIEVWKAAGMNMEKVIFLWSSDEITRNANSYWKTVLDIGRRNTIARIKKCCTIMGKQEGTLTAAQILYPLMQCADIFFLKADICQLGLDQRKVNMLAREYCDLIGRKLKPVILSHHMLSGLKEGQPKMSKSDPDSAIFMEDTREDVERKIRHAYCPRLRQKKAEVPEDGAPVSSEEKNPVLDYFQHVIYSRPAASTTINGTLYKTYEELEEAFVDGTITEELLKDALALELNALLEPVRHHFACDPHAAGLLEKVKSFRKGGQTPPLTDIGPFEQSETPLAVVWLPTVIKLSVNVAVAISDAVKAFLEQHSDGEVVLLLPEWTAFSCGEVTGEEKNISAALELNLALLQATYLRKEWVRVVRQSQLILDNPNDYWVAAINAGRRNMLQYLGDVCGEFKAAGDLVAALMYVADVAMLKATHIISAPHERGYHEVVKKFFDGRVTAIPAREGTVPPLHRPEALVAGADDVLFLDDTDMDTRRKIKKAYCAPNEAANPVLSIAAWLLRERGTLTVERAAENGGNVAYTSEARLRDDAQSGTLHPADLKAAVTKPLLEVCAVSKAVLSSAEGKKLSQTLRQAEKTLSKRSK
Put plainly: Trypanosoma cruzi tyrosyl tRNA synthetase (TcYRS) _High Tyrosine SOP. Further: in the data most compounds retested in dose-response had high values. Type of assay: functional. Conditions: 30 µM.

Assay [8] concerns the target T4, Tyrosyl-tRNA synthetase, putative (Trypanosoma cruzi (strain CL Brener)). Put plainly: Trypanosoma cruzi tyrosyl tRNA synthetase (TcYRS) SOP. Type of assay: functional. Conditions: 30 µM.
Assay [9] deals with Chromo domain-containing protein 1 (Saccharomyces cerevisiae (strain ATCC 204508 / S288c) (Baker's yeast)) (UniProt P32657). As to the kind of experiment: ScCHD-1 Enzyme Inhibition Assay. Further: in the data most compounds retested in dose-response had high values. It is filed as functional. Conditions: 30 µM.
Sequence of Chromo domain-containing protein 1 (Saccharomyces cerevisiae (strain ATCC 204508 / S288c) (Baker's yeast)) (P32657 whole entry, the tested form may be a part): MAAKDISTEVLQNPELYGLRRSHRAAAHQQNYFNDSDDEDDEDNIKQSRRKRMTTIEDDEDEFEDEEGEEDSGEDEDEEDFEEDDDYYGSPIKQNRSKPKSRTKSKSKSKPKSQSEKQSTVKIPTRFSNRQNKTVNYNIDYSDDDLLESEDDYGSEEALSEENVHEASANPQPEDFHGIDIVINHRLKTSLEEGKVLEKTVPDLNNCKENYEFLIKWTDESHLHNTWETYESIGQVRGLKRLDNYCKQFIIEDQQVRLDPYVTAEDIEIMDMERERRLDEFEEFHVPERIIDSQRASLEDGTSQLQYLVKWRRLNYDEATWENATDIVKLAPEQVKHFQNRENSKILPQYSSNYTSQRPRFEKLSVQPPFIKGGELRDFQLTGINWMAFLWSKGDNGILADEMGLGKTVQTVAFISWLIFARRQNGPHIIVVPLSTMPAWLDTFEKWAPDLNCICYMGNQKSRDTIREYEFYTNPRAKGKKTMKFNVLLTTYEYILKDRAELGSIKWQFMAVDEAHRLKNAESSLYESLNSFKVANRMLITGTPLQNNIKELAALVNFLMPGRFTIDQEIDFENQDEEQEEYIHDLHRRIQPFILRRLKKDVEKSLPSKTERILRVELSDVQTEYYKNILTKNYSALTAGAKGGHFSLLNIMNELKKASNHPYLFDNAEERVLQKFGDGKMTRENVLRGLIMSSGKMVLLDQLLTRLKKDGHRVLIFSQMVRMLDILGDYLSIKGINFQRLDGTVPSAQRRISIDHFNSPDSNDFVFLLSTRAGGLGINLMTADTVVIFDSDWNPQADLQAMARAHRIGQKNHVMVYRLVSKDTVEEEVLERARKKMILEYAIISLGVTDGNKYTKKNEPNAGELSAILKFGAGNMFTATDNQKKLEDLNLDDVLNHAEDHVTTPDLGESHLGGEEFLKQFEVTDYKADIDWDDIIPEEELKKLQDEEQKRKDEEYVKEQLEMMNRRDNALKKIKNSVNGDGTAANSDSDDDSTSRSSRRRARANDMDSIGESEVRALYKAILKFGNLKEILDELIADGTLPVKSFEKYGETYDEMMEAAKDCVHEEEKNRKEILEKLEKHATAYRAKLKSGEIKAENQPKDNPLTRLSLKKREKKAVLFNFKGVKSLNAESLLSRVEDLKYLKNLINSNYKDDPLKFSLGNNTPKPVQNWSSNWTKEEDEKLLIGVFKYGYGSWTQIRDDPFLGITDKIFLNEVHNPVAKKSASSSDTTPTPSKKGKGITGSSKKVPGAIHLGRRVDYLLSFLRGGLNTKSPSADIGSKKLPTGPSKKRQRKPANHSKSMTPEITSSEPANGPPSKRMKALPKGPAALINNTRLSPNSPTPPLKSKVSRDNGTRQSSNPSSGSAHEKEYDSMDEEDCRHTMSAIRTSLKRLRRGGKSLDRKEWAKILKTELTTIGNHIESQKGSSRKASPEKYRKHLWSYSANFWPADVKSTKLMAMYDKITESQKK

The structures appear in SMILES notation. For some of these results: Potency and affinity values are given separately.

Sequence of Protein translocase subunit SecA (Escherichia coli (strain K12)) (P10408 whole entry): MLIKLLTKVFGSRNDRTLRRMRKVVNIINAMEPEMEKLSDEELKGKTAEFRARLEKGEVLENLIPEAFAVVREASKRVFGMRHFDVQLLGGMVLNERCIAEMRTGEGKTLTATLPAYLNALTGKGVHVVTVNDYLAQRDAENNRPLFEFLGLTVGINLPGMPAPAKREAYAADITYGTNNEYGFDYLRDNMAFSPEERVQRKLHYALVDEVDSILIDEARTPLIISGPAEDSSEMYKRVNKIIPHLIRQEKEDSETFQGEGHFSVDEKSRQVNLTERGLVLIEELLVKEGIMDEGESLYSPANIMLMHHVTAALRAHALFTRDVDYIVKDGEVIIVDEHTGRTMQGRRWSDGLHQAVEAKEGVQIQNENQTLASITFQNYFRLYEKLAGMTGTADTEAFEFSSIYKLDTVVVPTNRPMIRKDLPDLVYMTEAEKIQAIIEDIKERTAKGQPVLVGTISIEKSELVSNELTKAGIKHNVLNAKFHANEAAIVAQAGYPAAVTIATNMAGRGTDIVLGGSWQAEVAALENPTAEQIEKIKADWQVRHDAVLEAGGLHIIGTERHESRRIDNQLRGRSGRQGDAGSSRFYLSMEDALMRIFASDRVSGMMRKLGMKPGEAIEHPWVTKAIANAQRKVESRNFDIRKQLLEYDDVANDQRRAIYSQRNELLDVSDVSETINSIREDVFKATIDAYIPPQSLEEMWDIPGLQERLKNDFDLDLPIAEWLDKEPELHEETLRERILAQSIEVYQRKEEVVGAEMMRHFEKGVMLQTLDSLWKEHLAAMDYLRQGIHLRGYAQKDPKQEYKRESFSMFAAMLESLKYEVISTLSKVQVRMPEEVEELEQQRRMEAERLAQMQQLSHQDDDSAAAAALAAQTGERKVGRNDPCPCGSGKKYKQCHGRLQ
Sequence of Sialic acid-binding Ig-like lectin 9 (Homo sapiens) (Q9Y336 whole entry): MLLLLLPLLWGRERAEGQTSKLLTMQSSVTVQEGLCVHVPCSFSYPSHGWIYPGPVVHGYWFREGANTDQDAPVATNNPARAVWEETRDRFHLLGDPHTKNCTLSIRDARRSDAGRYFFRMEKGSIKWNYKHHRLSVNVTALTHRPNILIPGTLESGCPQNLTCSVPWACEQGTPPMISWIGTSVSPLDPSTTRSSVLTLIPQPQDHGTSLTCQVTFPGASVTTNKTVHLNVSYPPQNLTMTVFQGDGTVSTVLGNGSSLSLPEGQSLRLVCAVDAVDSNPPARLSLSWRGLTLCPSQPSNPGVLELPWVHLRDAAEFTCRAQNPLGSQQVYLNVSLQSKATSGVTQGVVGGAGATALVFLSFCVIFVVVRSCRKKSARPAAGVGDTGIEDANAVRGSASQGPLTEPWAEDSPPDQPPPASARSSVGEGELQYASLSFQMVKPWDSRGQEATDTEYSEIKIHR

Consider `CN(C)C(=O)C1CN(Cc2c[nH]cn2)CCN(C2CCOCC2)C1` (stereo not drawn), for which the Percent Effect is -7.04% in assay [1]; 12.2% in assay [2]; 8.74% in assay [3]; 1.93% in [4]; 0.198% in the assay with Trypanosoma cruzi; 8.12% in [5]. The Percent Effect in assay [6] was 6.24%; in the assay listed under Homo sapiens it was 15.9%; in [7], 6.45%; in assay [8], 16.9%; in assay [9] it was -11.5%.

For `NC(=O)Nc1cccc(Oc2ccccn2)c1`, the Percent Effect in assay [1] is -0.17%; in [2] it was 0%; in assay [3] it was 11.3%; in assay [4], -0.357%; in the assay on Trypanosoma cruzi, -3.99%; in assay [5] it was -7.1%. The Percent Effect in assay [6] is 8.53%; in the assay listed under Homo sapiens it was 0.913%; in assay [7], 3.19%; in assay [8], 2.6%; in assay [9] it was -0.275%.

Take `Cc1ccsc1-c1nnc(C2CCN(Cc3ccc(F)cc3)CC2)o1`: the Percent Effect in assay [1] was -4.79%; in assay [2], -9.46%; in assay [3], 14.3%; in assay [4], 4.24%; in the assay on Trypanosoma cruzi it was 7.31%; in assay [5], -4.87%. Moreover, the Percent Effect in [6] was 10.8%; in the assay listed under Homo sapiens, -11.7%; in assay [7], 3.23%; in [8], 3.9%; in assay [9], -15.5%.

As for `COc1ccc(C2(NC(=O)CCn3cncn3)CCCCC2)cc1`, the Percent Effect in assay [1] is -4.12%; in assay [2], 9.46%; in assay [3], 4.65%; in assay [4], 7.71%; in the assay with Trypanosoma cruzi it was 0.79%; in [5], 1.62%. The Percent Effect in assay [6] was 11.2%; in the assay filed under Homo sapiens it was -2%; in [7] it was 3.23%; in assay [8] it was 11.7%; in assay [9] it was -14.1%.

For `Cc1cc(-c2cnc(N3CCNC(=O)C3)nc2-c2cccnc2C)on1`, the Percent Effect was -2.87% in assay [1]; 8% in assay [2]; 5.98% in [3]; 8.08% in assay [4]; 1.97% with Trypanosoma cruzi; -2.1% in [5]. Moreover, the Percent Effect in assay [6] was 7.49%; in the assay filed under Homo sapiens it was 1.83%; in assay [7], 5.32%; in assay [8], 11.5%; in [9] it was -10.5%.

On to `CC(C)c1ncncc1C(=O)N1CCCN(Cc2cccs2)CC1`, for which the Percent Effect in assay [1] is -1.81%; in [2] it was 16.2%; in assay [3], -2.92%; in assay [4] it was -2.71%; in the assay on Trypanosoma cruzi, 8.08%; in [5], -6.47%. In addition, the Percent Effect in [6] is 6.46%; in the assay filed under Homo sapiens, 5.27%; in assay [7] it was 6.93%; in assay [8], 18.3%; in assay [9], -5.18%.

On to `COc1ccc(CNC(=O)NC2CCN(CC(F)F)CC2)cc1C`, for which the Percent Effect in [1] is -6.96%; in assay [2], 5.41%; in assay [3], -0.551%; in assay [4], 14.3%; in the assay on Trypanosoma cruzi, 3.23%; in assay [5], 3.72%. In addition, the Percent Effect in assay [6] is 2.15%; in the assay listed under Homo sapiens, -4.85%; in assay [7] it was 4.3%; in assay [8], 13.6%; in [9] it was -4.89%.

With `Cc1nc(CN2CCC(N(C)Cc3noc(C(C)C)n3)C2)cs1` (stereo not drawn), the Percent Effect was 1.43% in assay [1]; -24.7% in assay [2]; -8.83% in assay [3]; 5.3% in assay [4]; -5.68% with Trypanosoma cruzi; -4.54% in [5]. The Percent Effect in [6] was 19%; in the assay filed under Homo sapiens, 26%; in assay [7], 4.3%; in assay [8], 2.5%; in assay [9], -4.7%.
